“And” between values parts separate entries of the source, which are not always exact repeats. Identical values can stand only once. The whole screen tested about 5,500 compounds, of which about 2,000 (36%) were called active. Inconclusive results (about 18%) are left out. The list shows a part of the results. A number with no mark means an inactive call. No stated cut-off is given here; in the data, active means normalized growth mostly below about 0.91 (no sharp cut-off); inconclusive means no clear call, values can overlap the other calls; inactive means mostly above about 0.92.
Test: chemical genetic growth profiling, strain panel (AID 1159580);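 further: tested at 20 µM; growth read once vehicle control cultures reached saturation at 30 °C; 1 = growth at the plate median or of vehicle wells; lower values mean less growth of the strain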
Settings: S. cerevisiae deletion strains, growth OD

CC(=O)O[C@@H]1CC2C(C)(C)C(=O)CC[C@]2(C)C2CC[C@@]3(C)[C@H](c4ccoc4)OC(=O)C4OC43[C@@]21C (some centres not stated)
normalized growth (locus YAL013W, strain DEP1, hits give low values): 1.01 | normalized growth (locus YAL021C, strain ccr4, hits give low values): 1.01 | normalized growth (locus YAL026C, strain drs2, hits give low values): 0.982 | normalized growth (locus YAL030W, strain snc1, hits give low values): 0.987 | normalized growth (locus YBL061C, strain skt5, hits give low values): 0.98 | normalized growth (locus YBR009C, strain hhf1, hits give low values): 0.985 | normalized growth (locus YBR021W, strain FUR4, hits give low values): 0.953 | normalized growth (locus YBR023C, strain chs3, hits give low values): 0.992 | normalized growth (locus YBR171W, strain sec66, hits give low values): 0.952 | normalized growth (locus YBR229C, strain ROT2, hits give low values): 1 | normalized growth (locus YBR231C, strain swc5, hits give low values): 1.01 | normalized growth (locus YBR279W, strain paf1, hits give low values): 0.991 | normalized growth (locus YCL011C, strain gbp2, hits give low values): 0.977 | normalized growth (locus YCL016C, strain dcc1, hits give low values): 1.03 | normalized growth (locus YCL029C, strain bik1, hits give low values): 1.02 | normalized growth (locus YCL069W, strain vba3, hits give low values): 0.96 | normalized growth (locus YCR088W, strain abp1, hits give low values): 0.973 | normalized growth (locus YDL005C, strain med2, hits give low values): 0.968 | normalized growth (locus YDL035C, strain GPR1, hits give low values): 0.985 | normalized growth (locus YDL040C, strain nat1, hits give low values): 0.976 | normalized growth (locus YDL074C, strain BRE1, hits give low values): 0.985 | normalized growth (locus YDL101C, strain DUN1, hits give low values): 1.01 | normalized growth (locus YDL134C, strain PPH21, hits give low values): 0.992 | normalized growth (locus YDL185W, strain tfp1, hits give low values): 1.01 | normalized growth (locus YDL192W, strain arf1, hits give low values): 1.01 | normalized growth (locus YDR001C, strain nth1, hits give low values): 0.981 | normalized growth (locus YDR069C, strain doa4, hits give low values): 0.943 | normalized growth (locus YDR101C, strain arx1, hits give low values): 0.994 | normalized growth (locus YDR137W, strain rgp1, hits give low values): 0.968 | normalized growth (locus YDR159W, strain sac3, hits give low values): 0.917 | normalized growth (locus YDR162C, strain NBP2, hits give low values): 0.981 | normalized growth (locus YDR195W, strain ref2): 0.972 | normalized growth (locus YDR297W, strain sur2, hits give low values): 0.98 | normalized growth (locus YDR318W, strain mcm21, hits give low values): 1 | normalized growth (locus YDR334W, strain swr1, hits give low values): 0.98 | normalized growth (locus YDR335W, strain msn5, hits give low values): 0.981 | normalized growth (locus YDR388W, hits give low values): 1.01 | normalized growth (locus YDR392W, strain spt3, hits give low values): 0.897 | normalized growth (locus YDR502C, strain sam2, hits give low values): 1.02 | normalized growth (locus YEL003W, strain gim4, hits give low values): 0.965 | normalized growth (locus YEL037C, strain rad23, hits give low values): 0.978 | normalized growth (locus YEL061C, strain CIN8 (second series), hits give low values): 0.961 | normalized growth (locus YEL061C, strain CIN8, hits give low values): 1 | normalized growth (locus YER015W, strain faa2, hits give low values): 1 | normalized growth (locus YER016W, strain bim1, hits give low values): 0.972 | normalized growth (locus YER110C, hits give low values): 1.02 | normalized growth (locus YER111C, strain swi4, hits give low values): 0.961 | normalized growth (locus YER155C, strain BEM2 (second series), hits give low values): 1.01 | normalized growth (locus YER155C, strain BEM2, hits give low values): 0.978 | normalized growth (locus YER167W, strain BCK2, hits give low values): 0.993 | normalized growth (locus YFR010W, strain ubp6, hits give low values): 0.958 | normalized growth (locus YGL078C, strain dbp3, hits give low values): 1.01 | normalized growth (locus YGL086W, strain mad1, hits give low values): 1.01 | normalized growth (locus YGL167C, strain pmr1, hits give low values): 0.989 | normalized growth (locus YGL173C, strain kem1, hits give low values): 0.957 | normalized growth (locus YGL227W, strain vid30, hits give low values): 0.975 | normalized growth (locus YGL240W, strain doc1, hits give low values): 0.979 | normalized growth (locus YGL248W, strain PDE1, hits give low values): 0.998 | normalized growth (locus YGL253W, strain hxk2, hits give low values): 0.874 (active) | normalized growth (locus YGR135W, strain pre9, hits give low values): 1.03 | normalized growth (locus YGR252W, strain gcn5, hits give low values): 0.959 | normalized growth (locus YHR013C, strain ard1, hits give low values): 0.979 | normalized growth (locus YHR027C, strain rpn1, hits give low values): 0.987 | normalized growth (locus YHR030C, strain SLT2, hits give low values): 1.01 and 0.997 | normalized growth (locus YHR079C, strain IRE1 (second series), hits give low values): 1.02 | normalized growth (locus YHR079C, strain IRE1, hits give low values): 0.987 | normalized growth (locus YHR094C, strain hxt1, hits give low values): 1.02 | normalized growth (locus YHR129C, strain ARP1, hits give low values): 0.999 | normalized growth (locus YHR142W, strain chs7, hits give low values): 0.96 | normalized growth (locus YHR200W, strain rpn10, hits give low values): 1 | normalized growth (locus YIL066C, strain RNR3, hits give low values): 0.982 | normalized growth (locus YIL073C, strain SPO22, hits give low values): 1.01 | normalized growth (locus YIL125W, strain kgd1, hits give low values): 0.998 | normalized growth (locus YIR030C, strain dcg1, hits give low values): 1.01 | normalized growth (locus YJL092W, strain hpr5, hits give low values): 0.973 | normalized growth (locus YJL095W, strain BCK1 (second series), hits give low values): 0.993 | normalized growth (locus YJL095W, strain BCK1, hits give low values): 0.994 and 0.967 | normalized growth (locus YJL115W, strain asf1, hits give low values): 0.99 | normalized growth (locus YJL129C, strain trk1, hits give low values): 0.928 | normalized growth (locus YJL134W, strain LCB3, hits give low values): 0.999 | normalized growth (locus YJL154C, strain vps35, hits give low values): 0.984 | normalized growth (locus YJL164C, strain tpk1, hits give low values): 1.01 | normalized growth (locus YJL166W, strain qcr8, hits give low values): 0.977 | normalized growth (locus YJL168C, strain set2, hits give low values): 1.02 | normalized growth (locus YJL187C, strain SWE1 (second series), hits give low values): 1.01 | normalized growth (locus YJR066W, strain TOR1, hits give low values): 0.95 | normalized growth (locus YJR075W, strain HOC1, hits give low values): 0.992 | normalized growth (locus YKL009W, strain mrt4, hits give low values): 0.98 | normalized growth (locus YKL068W, hits give low values): 1 | normalized growth (locus YKL085W, strain MDH1 (second series), hits give low values): 1.01 | normalized growth (locus YKL085W, strain MDH1, hits give low values): 1.01 | normalized growth (locus YKL160W, strain elf1, hits give low values): 1.03 | normalized growth (locus YKL190W, strain CNB1, hits give low values): 1 | normalized growth (locus YKR001C, strain vps1, hits give low values): 0.987 | normalized growth (locus YKR026C, strain gcn3, hits give low values): 0.966 | normalized growth (locus YKR091W, strain srl3, hits give low values): 0.996 | normalized growth (locus YLL001W, strain dnm1, hits give low values): 0.959 | normalized growth (locus YLL026W, hits give low values): 0.989 | normalized growth (locus YLL041C, strain sdh2, hits give low values): 1 | normalized growth (locus YLR027C, strain aat2, hits give low values): 1 | normalized growth (locus YLR039C, strain RIC1, hits give low values): 1.03 | normalized growth (locus YLR058C, strain SHM2, hits give low values): 1 | normalized growth (locus YLR102C, strain apc9, hits give low values): 1.01 | normalized growth (locus YLR113W, strain HOG1, hits give low values): 1.02 | normalized growth (locus YLR221C, strain rsa3, hits give low values): 0.946 | normalized growth (locus YLR258W, strain gsy2, hits give low values): 0.988 | normalized growth (locus YLR262C, strain YPT6 (second series), hits give low values): 0.97 | normalized growth (locus YLR262C, strain YPT6, hits give low values): 1.01 | normalized growth (locus YLR268W, strain sec22, hits give low values): 0.994 | normalized growth (locus YLR320W, strain mms22, hits give low values): 0.969 | normalized growth (locus YLR342W, strain FKS1 (second series), hits give low values): 1 | normalized growth (locus YLR342W, strain FKS1, hits give low values): 0.977 | normalized growth (locus YLR357W, strain rsc2, hits give low values): 1.02 | normalized growth (locus YLR370C, strain arc18, hits give low values): 0.957 | normalized growth (locus YLR371W, strain rom2, hits give low values): 1 | normalized growth (locus YLR384C, strain iki3, hits give low values): 0.976 | normalized growth (locus YLR418C, strain cdc73, hits give low values): 0.979 | normalized growth (locus YML016C, strain PPZ1, hits give low values): 0.994 | normalized growth (locus YML032C, strain rad52, hits give low values): 0.995 | normalized growth (locus YML120C, strain ndi1, hits give low values): 1.01 | normalized growth (locus YML124C, strain tub3, hits give low values): 1 | normalized growth (locus YMR058W, strain fet3, hits give low values): 0.991 | normalized growth (locus YMR078C, strain ctf18, hits give low values): 1.01 | normalized growth (locus YMR125W, strain sto1, hits give low values): 0.978 | normalized growth (locus YMR129W, hits give low values): 0.985 | normalized growth (locus YMR205C, strain PFK2, hits give low values): 1 | normalized growth (locus YMR223W, strain ubp8, hits give low values): 1.01 | normalized growth (locus YMR231W, strain pep5, hits give low values): 0.966 | normalized growth (locus YMR307W, strain GAS1, hits give low values): 0.937 | normalized growth (locus YNL067W, strain RPL9B, hits give low values): 1.01 | normalized growth (locus YNL071W, strain lat1, hits give low values): 0.989 | normalized growth (locus YNL153C, strain GIM3, hits give low values): 1.01 | normalized growth (locus YNL183C, strain NPR1, hits give low values): 0.982 | normalized growth (locus YNL209W, strain ssb2, hits give low values): 0.997 | normalized growth (locus YNL233W, strain BNI4, hits give low values): 0.997 | normalized growth (locus YNL248C, strain rpa49, hits give low values): 0.942 | normalized growth (locus YNL250W, strain rad50, hits give low values): 1.01 | normalized growth (locus YNL271C, strain bni1, hits give low values): 1.01 | normalized growth (locus YNL298W, strain CLA4, hits give low values): 1.01 | normalized growth (locus YNL307C, strain MCK1, hits give low values): 1.02 | normalized growth (locus YNL322C, strain KRE1 (second series), hits give low values): 0.985 | normalized growth (locus YNR049C, strain mso1, hits give low values): 0.98 | normalized growth (locus YNR052C, strain pop2, hits give low values): 1.01 | normalized growth (locus YOL012C, strain htz1): 0.799 | normalized growth (locus YOL147C, strain pex11, hits give low values): 1.01 | normalized growth (locus YOR001W, strain rrp6, hits give low values): 0.925 | normalized growth (locus YOR061W, strain CKA2, hits give low values): 0.985 | normalized growth (locus YOR069W, strain VPS5, hits give low values): 1.01 | normalized growth (locus YOR070C, strain gyp1, hits give low values): 0.989 | normalized growth (locus YOR080W, strain dia2, hits give low values): 0.976 | normalized growth (locus YOR083W, strain WHI5, hits give low values): 1.03 | normalized growth (locus YOR106W, strain vam3, hits give low values): 1 | normalized growth (locus YOR136W, strain idh2, hits give low values): 1.02 | normalized growth (locus YOR144C, strain elg1, hits give low values): 1 | normalized growth (locus YOR184W, strain ser1, hits give low values): 0.989 | normalized growth (locus YOR231W, strain MKK1, hits give low values): 1.01 | normalized growth (locus YOR265W, strain rbl2, hits give low values): 0.979 | normalized growth (locus YOR270C, strain vph1, hits give low values): 0.835 | normalized growth (locus YOR290C, strain snf2, hits give low values): 1.01 | normalized growth (locus YOR316C, strain cot1, hits give low values): 1.02 | normalized growth (locus YPL051W, strain arl3, hits give low values): 0.964 | normalized growth (locus YPL055C, strain LGE1, hits give low values): 0.963 | normalized growth (locus YPL078C, strain atp4, hits give low values): 1.03 | normalized growth (locus YPL106C, strain sse1, hits give low values): 1.01 | normalized growth (locus YPL240C, strain hsp82, hits give low values): 0.978 | normalized growth (locus YPL241C, strain CIN2, hits give low values): 0.999 | normalized growth (locus YPL256C, strain CLN2, hits give low values): 1.01 | normalized growth (locus YPR119W, strain clb2, hits give low values): 1.01 | normalized growth (locus YPR141C, strain kar3, hits give low values): 1.01 | normalized growth (locus YPR163C, strain tif3, hits give low values): 1.01 | normalized growth (locus YPR167C, strain met16, hits give low values): 1.01 | normalized growth (strain wtn01, hits give low values): 0.977

Reference: PubChem BioAssay AID1159580 (chemical genetic matrix, 2015)
